From the supplement of paper PMC9135407
Several values for one entry are separate records, joined by “and”; a condition that tells them apart may be missing. Identical values can stand only once. Counter-ions that a name gives are not always drawn. Screen size: about 5,800 compounds; about 620 (11%) showed activity. What follows is part of a selection rich in actives, with near analogues and random picks from the rest. Unmarked numbers belong to inactive results.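 Rule for the calls: active = score above a cut-off or among the top three wells of a plate; in these data no inactive exceeds 0.85.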

Test system: primary human hepatic stellate cells (donor 1)
Test: scaled lipid accumulation score (0 = DMSO-like, 1 = nortriptyline-like); higher = stronger HSC inactivation (lipid re-accumulation), active = hit call of the paper
Conditions: 48 h
[1] = library stock concentration: 80 uM
[2] = library stock concentration: 400 uM
[3] = library stock concentration: 2 mM
[4] = library stock concentration: 3.33 mM
[5] = library stock concentration: 10 mM
[6] = library stock concentration: 1 mM

N[C@@H]1CCCN(c2c(/C=C3\SC(=O)NC3=O)cccc2-c2ccccc2)C1
scaled lipid accumulation score [1]: ≤ 0
scaled lipid accumulation score [2]: ≤ 0
scaled lipid accumulation score [3]: 0.016
scaled lipid accumulation score [4]: 0.072
scaled lipid accumulation score [5]: 0.072 and 0.486

CC(C)(C)c1cc(O)c(C(C)(C)C)cc1O [2,5-Ditertbutylhydroquinone]
scaled lipid accumulation score (library stock concentration: 22.5 mM): 0.463

CC(=O)OCC(=O)NCCCOc1cccc(CN2CCCCC2)c1 [Roxatidine acetate HCl]
scaled lipid accumulation score (library stock concentration: 5.7 mM): ≤ 0

O=C(O)Cc1cccc(OCCCN(Cc2cccc(C(F)(F)F)c2Cl)CC(c2ccccc2)c2ccccc2)c1
scaled lipid accumulation score [4]: ≤ 0
scaled lipid accumulation score [5]: 0.181

O=C(O)Cc1cccc(OCCCN(Cc2cccc(C(F)(F)F)c2Cl)CC(c2ccccc2)c2ccccc2)c1 [GW 3965 hydrochloride]
scaled lipid accumulation score [5]: ≤ -0.001

CC(=O)OCC(=O)NCCCOc1cccc(CN2CCCCC2)c1
scaled lipid accumulation score [5]: ≤ 0

O=C(O)/C=C\C(=O)O.O=C(O)/C=C\C(=O)O.c1cc(CN2CCCCC2)cc(OCCCNc2nc3ccccc3s2)c1
scaled lipid accumulation score [5]: 1.03 (active)

O=C(O)/C=C\C(=O)O.O=C(O)/C=C\C(=O)O.c1cc(CN2CCCCC2)cc(OCCCNc2nc3ccccc3s2)c1 [Zolantidine dimaleate]
scaled lipid accumulation score [5]: 1.5 (active)

CC(=O)OCC(=O)NCCCOc1cccc(CN2CCCCC2)c1 [Roxatidine Acetate HCl]
scaled lipid accumulation score: 0.032
scaled lipid accumulation score [4]: ≤ 0
scaled lipid accumulation score [5]: ≤ 0

c1ccc2sc(N3CCN(Cc4ccc5c(c4)OCO5)CC3)nc2c1 [2-[1-(4-Piperonyl)piperazinyl]benzothiazole]
scaled lipid accumulation score [5]: ≤ 0

CCCCCCCCCCCCCCCCCC(=O)N[C@H]1CCOC1=O [N-octadecanoyl-L-Homoserine lactone]
scaled lipid accumulation score [6]: ≤ 0

CCCCN1C[C@H](O)[C@@H](O)[C@H](O)[C@H]1CO [Miglustat]
scaled lipid accumulation score (library stock concentration: 9.1 mM): ≤ 0

Nc1nc(Nc2ccccc2)nc2c1ncn2[C@@H]1O[C@H](CO)[C@@H](O)[C@H]1O
scaled lipid accumulation score [5]: ≤ 0

CS(=O)(=O)O.Cc1ccc(NC(=O)c2ccc(CN3CCN(C)CC3)cc2)cc1Nc1nccc(-c2cccnc2)n1 [Imatinib]
scaled lipid accumulation score [5]: 0.969 (active)

Cc1ccc(NC(=O)c2ccc(CN3CCN(C)CC3)cc2)cc1Nc1nccc(-c2cccnc2)n1 [Imatinib (STI571)] [listing 1 of 2 here]
scaled lipid accumulation score [4]: 0.133

CS(=O)(=O)O.Cc1ccc(NC(=O)c2ccc(CN3CCN(C)CC3)cc2)cc1Nc1nccc(-c2cccnc2)n1
scaled lipid accumulation score [5]: 1.08 (active)

Cc1cc(-c2ccc(CC(=O)Nc3ccc(-c4cccnc4)cc3)cc2)ccn1
scaled lipid accumulation score [4]: 0.089
scaled lipid accumulation score [5]: 0.262

Cc1ccc(NC(=O)c2ccc(CN3CCN(C)CC3)cc2)cc1Nc1nccc(-c2cccnc2)n1 [Imatinib Mesylate (STI571)]
scaled lipid accumulation score [4]: 0.259

CS(=O)(=O)O.Cc1ccc(NC(=O)c2ccc(CN3CCN(C)CC3)cc2)cc1Nc1nccc(-c2cccnc2)n1 [Imatinib Mesylate (STI571)]
scaled lipid accumulation score [5]: 1.1 (active)

Cc1ccc(NC(=O)c2ccc(CN3CCN(C)CC3)cc2)cc1Nc1nccc(-c2cccnc2)n1 [Imatinib (STI571)] [listing 2 of 2 here]
scaled lipid accumulation score [5]: 0.92 (active)

Cc1ccc(NC(=O)c2ccc(CN3CCN(C)CC3)cc2)cc1Nc1nccc(-c2cccnc2)n1
scaled lipid accumulation score [2]: 0.022
scaled lipid accumulation score [3]: ≤ -0.005
scaled lipid accumulation score [5]: 0.628

Cc1ccc(NC(=O)c2ccc(CN3CCN(C)CC3)cc2)cc1Nc1nccc(-c2cccnc2)n1 [Imatinib]
scaled lipid accumulation score [1]: ≤ 0
scaled lipid accumulation score [2]: ≤ 0
scaled lipid accumulation score [3]: 0.049

CCCCC/C=C\C/C=C\C/C=C\CCCCCCC(=O)O [Dihomo-.gamma.-Linolenic Acid]
scaled lipid accumulation score [6]: 0.003

CCCCC/C=C\C/C=C\C/C=C\CCCCCCC(=O)O [Dihomo-gamma-linolenic acid]
scaled lipid accumulation score [6]: ≤ -0.021

CCCCC(CC)COC(=O)CC(C(=O)OCC(CC)CCCC)S(=O)(=O)O (stereo not given)
scaled lipid accumulation score [5]: ≤ 0

CCCCC[C@H](O)/C=C/[C@H]1[C@H](O)CC(=O)[C@H]1C/C=C\CCCC(=O)OC(C)C [8-iso Prostaglandin E2 isopropyl ester]
scaled lipid accumulation score [6]: ≤ 0

CC/C=C\C/C=C\C/C=C\C/C=C\C/C=C\C/C=C\CCC(=O)O[C@H](COCCCCCCCCCCCCCCCC)COP(=O)([O-])OCC[N+](C)(C)C [Docosahexaenoyl PAF C-16]
scaled lipid accumulation score [6]: ≤ 0

CC/C=C\C/C=C\C/C=C\C/C=C\C/C=C\CCCC(=O)O[C@H](COCCCCCCCCCCCCCCCC)COP(=O)([O-])OCC[N+](C)(C)C [Eicosapentaenoyl PAF C-16]
scaled lipid accumulation score [6]: ≤ 0

COc1ccc(CCN(C)CCCC(C#N)(c2cc(OC)c(OC)c(OC)c2)C(C)C)cc1OC (stereo not given)
scaled lipid accumulation score [5]: 0.616

CCCCC[C@H](O)/C=C/[C@@H]1[C@H]2C[C@@H](CCCCC(=O)O)O[C@H]2C[C@H]1O [6.alpha.-Prostaglandin I1]
scaled lipid accumulation score [6]: 0.002

C=CCc1ccc(O)c(-c2ccc(O)c(CC=C)c2)c1 [Honokiol]
scaled lipid accumulation score [4]: ≤ 0
scaled lipid accumulation score [5]: 0.295

CCCCC[C@@H](O)/C=C/[C@H]1C(=O)C[C@H](O)[C@@H]1CCCCCCCO [Prostaglandin D1 Alcohol]
scaled lipid accumulation score [6]: ≤ 0

CC(=O)CCCCn1cnc2c1c(=O)n(C)c(=O)n2C
scaled lipid accumulation score [5]: ≤ 0

Nc1ncnc2c1C(=O)N(c1ccc([C@H]3CC[C@H](CC(=O)O)CC3)cc1)CCO2
scaled lipid accumulation score [4]: ≤ -0.009
scaled lipid accumulation score [5]: ≤ 0

COc1ccc(CNCc2cccc3ccccc23)cc1
scaled lipid accumulation score [4]: 0.023
scaled lipid accumulation score [5]: 0.491

COc1ccc(CCC(C)NC2CC(C)(C)NC(C)(C)C2)cc1 (stereo not given)
scaled lipid accumulation score [5]: 0.998 (active)

CC(/C=C/c1cccc(Oc2ccc(F)cc2)c1)N(O)C(N)=O (stereo not given)
scaled lipid accumulation score [5]: 0.544 and 0.071

C[C@@H]1C[C@H]2[C@@H]3CCC4=CC(=O)C=C[C@]4(C)[C@@]3(F)[C@@H](O)C[C@]2(C)[C@H]1C(=O)CO
scaled lipid accumulation score [5]: ≤ 0

Cc1cc(C)cc(OCC2CNC(=O)O2)c1 (stereo not given) [Metaxalone]
scaled lipid accumulation score (library stock concentration: 9 mM): ≤ 0
scaled lipid accumulation score [5]: ≤ -0.023

COc1ccc2nc3cc(Cl)ccc3c(Nc3cc(CN4CCCC4)c(O)c(CN4CCCC4)c3)c2n1
scaled lipid accumulation score [5]: 0.065

N=C(N)NC(=N)N1CCOCC1
scaled lipid accumulation score [5]: ≤ 0

N=C(N)NC(=N)N1CCOCC1 [Moroxydine HCl]
scaled lipid accumulation score [4]: 0.051
scaled lipid accumulation score (library stock concentration: 9.6 mM): ≤ -0.006
scaled lipid accumulation score [5]: ≤ 0

CCN(CC)CCCCNc1ncc2cc(-c3c(Cl)cccc3Cl)c(NC(=O)NC(C)(C)C)nc2n1 [listing 1 of 2 here]
scaled lipid accumulation score [5]: 1.41 (active)

CCN(CC)CCOc1ccc(Nc2ncc3cc(-c4c(Cl)cccc4Cl)c(=O)n(C)c3n2)cc1
scaled lipid accumulation score [5]: 0.416

CCN(CC)CCCCNc1ncc2cc(-c3c(Cl)cccc3Cl)c(NC(=O)NC(C)(C)C)nc2n1 [listing 2 of 2 here]
scaled lipid accumulation score [5]: 0.999 (active)

CSc1cccc(Nc2ncc3cc(-c4c(Cl)cccc4Cl)c(=O)n(C)c3n2)c1
scaled lipid accumulation score [4]: 0.68
scaled lipid accumulation score [5]: 0.591

COc1c(C=O)c(O)cc2c1C(=O)c1ccccc1C2=O [Damnacanthal]
scaled lipid accumulation score (library stock concentration: 17.7 mM): ≤ -0.011

Nc1nc(=O)c2c([nH]1)NC[C@@H](CNc1ccc(C(=O)N[C@@H](CCC(=O)O)C(=O)O)cc1)N2C=O [Folinic acid calcium salt]
scaled lipid accumulation score: ≤ 0

CCC(=O)N1CCN(C(=O)c2ccccc2)CC1
scaled lipid accumulation score [5]: 0.027

O=C(c1ccc(/C=C/c2n[nH]c3ccccc23)cc1)N1CCNCC1
scaled lipid accumulation score [1]: ≤ -0.016
scaled lipid accumulation score [2]: ≤ -0.016
scaled lipid accumulation score [3]: ≤ -0.016
scaled lipid accumulation score [4]: 0.101
scaled lipid accumulation score [5]: 0.67

O=C(c1ccc(C=Cc2n[nH]c3ccccc23)cc1)N1CCNCC1
scaled lipid accumulation score [5]: 1.27 (active)

CCCCC(CC)CNC(=N)NC(=N)NCCCCCCNC(=N)NC(=N)NCC(CC)CCCC (stereo not given) [Alexidine dihydrochloride]
scaled lipid accumulation score: 0.586

CCCCC(C)(C)[C@H](O)/C=C/[C@@H]1[C@@H](C/C=C\CCCC(=O)O)[C@@H](O)C[C@H]1O [16,16-dimethyl Prostaglandin F2.alpha.]
scaled lipid accumulation score [6]: ≤ 0

O=[N+]([O-])c1cn2c(n1)OC[C@@H](OCc1ccc(OC(F)(F)F)cc1)C2
scaled lipid accumulation score [4]: ≤ 0
scaled lipid accumulation score [5]: ≤ 0

O=[N+]([O-])c1ccc2c(c1)S(=O)(=O)C=C2 [Stattic] [listing 1 of 2 here]
scaled lipid accumulation score [4]: 1.25 (active)

NC(=O)c1ccc([N+](=O)[O-])cc1Cl [Aklomide]
scaled lipid accumulation score [5]: 0.07

O=[N+]([O-])c1ccc2c(c1)S(=O)(=O)C=C2 [Stattic] [listing 2 of 2 here]
scaled lipid accumulation score [5]: 0.347

CCCCCCCC/C=C\CCCCCCCC(=O)NCC [Oleoyl Ethyl Amide]
scaled lipid accumulation score [6]: ≤ 0

O=c1[nH]cnc2[nH]ncc12 [Allopurinol Sodium]
scaled lipid accumulation score [4]: ≤ 0
scaled lipid accumulation score [5]: ≤ 0

CC(C)N(CC[C@H](c1ccccc1)c1cc(CO)ccc1O)C(C)C
scaled lipid accumulation score [4]: 0.012
scaled lipid accumulation score [5]: ≤ 0

CC(C)C(=O)Oc1ccc(CO)cc1[C@H](CCN(C(C)C)C(C)C)c1ccccc1.O=C(O)C=CC(=O)O [Fesoterodine Fumarate]
scaled lipid accumulation score [5]: 1.13 (active)

CC(C)C(=O)Oc1ccc(CO)cc1[C@H](CCN(C(C)C)C(C)C)c1ccccc1 [Fesoterodine Fumarate]
scaled lipid accumulation score [4]: 0.256

O=C(Cc1ccccc1Nc1c(Cl)cccc1Cl)Oc1ccc(-c2cc(=S)ss2)cc1
scaled lipid accumulation score [6]: ≤ 0

O=C(Nc1nc2ccccc2n1CCN1CCOCC1)c1cccc([N+](=O)[O-])c1 [IRAK-1/4 Inhibitor I]
scaled lipid accumulation score [5]: 0.485
